Laboratory results published in PubChem BioAssay (Tox21).
“And” between values parts separate entries of the source, which are not always exact repeats. Equal entries are not always repeated. Records with an inconclusive call do not appear. The source made the active and inactive calls. Calls come from the whole dose curve; as a rule, active = well fitted curve in the direction sought with a large enough effect in the repeat runs; inconclusive = weak or mixed curves; inactive = no such curve, though single readings can be large; an effect the other way counts as inactive or inconclusive.

Experiments:
[1] = Human pregnane X receptor (PXR) small molecule agonists, qHTS cell viability counter screen (AID 1346977); note: nearly all actives have a fitted effect of over 50% in size; note: potency is the fitted concentration of half-maximal effect
In short: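 HepG2 cells stably carrying the PXR-Luc reporter are cultured with 5% charcoal-stripped FBS and treated with compounds for 24hr. CellTiter-Fluor is added at 23hr and fluorescence is read after 1hr.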

[2] = Caspase-3/7 induction in HepG2 cells by small molecules, qHTS assay (AID 1346978); note: nearly all actives have a fitted effect of over 15% in size; note: potency is the fitted concentration of half-maximal effect
In short: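 Wild-type HepG2 cells, 2,000/well, settled 5 hr at 37 C and 5% CO2, then compound-treated for 17 hr; caspase-3/7 activity read by luminescent Caspase-Glo 3/7 after 30 min at room temperature.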

[3] = Caspase-3/7 induction in CHO-K1 cells by small molecules, qHTS cell viability counter screen (AID 1346979); note: nearly all actives have a fitted effect of over 35% in size; note: potency is the fitted concentration of half-maximal effect
In short: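 Seeding: 1,500 CHO-K1 cells/well. Rest: 5hr, 37C. Treatment: compounds in DMSO, 16hr. Read: CellTiter-Fluor, 1hr, fluorescence.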

[4] = Caspase-3/7 induction in HepG2 cells by small molecules, qHTS cell viability counter screen (AID 1346981); note: nearly all actives have a fitted effect of over 30% in size; note: potency is the fitted concentration of half-maximal effect; for activity change, negative = cytotoxicity: series mostly up to about 92 µM
In short: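 Steps: seed 2,000 HepG2 cells per well; incubate 5 hr at 37 C; pin-add compounds in DMSO; incubate 16 hr; add CellTiter-Fluor; after 1 hr at 37 C and 5% CO2, read fluorescence.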

[5] = biological target: Nuclear receptor subfamily 1 group I member 2 (Homo sapiens) (UniProt O75469); assay: Human pregnane X receptor (PXR) small molecule agonists, qHTS assay (AID 1346982); note: nearly all actives have a fitted effect of over 35% in size; note: potency is the fitted concentration of half-maximal effect
Chain of Nuclear receptor subfamily 1 group I member 2 (Homo sapiens) (O75469 whole entry, looked up): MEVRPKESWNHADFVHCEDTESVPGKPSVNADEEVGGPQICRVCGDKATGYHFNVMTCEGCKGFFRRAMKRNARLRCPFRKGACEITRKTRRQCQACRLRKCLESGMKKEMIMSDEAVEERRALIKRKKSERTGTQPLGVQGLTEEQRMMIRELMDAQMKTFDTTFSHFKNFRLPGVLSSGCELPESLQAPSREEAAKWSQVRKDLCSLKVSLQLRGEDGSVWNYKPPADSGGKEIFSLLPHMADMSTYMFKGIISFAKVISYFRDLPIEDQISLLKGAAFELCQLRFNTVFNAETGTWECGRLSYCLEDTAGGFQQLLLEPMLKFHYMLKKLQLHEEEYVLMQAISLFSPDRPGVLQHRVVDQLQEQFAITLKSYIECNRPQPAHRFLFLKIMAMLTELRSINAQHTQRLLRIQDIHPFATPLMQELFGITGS
In short: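 Agonist mode qHTS: PXR-Luc HepG2 cells plated 5 hr before DMSO-dissolved compounds were pinned in, cultured 24 hr at 37 C, 5% CO2; ONE-Glo luminescence readout.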

[6] = biological target: Cytochrome P450 2D6 (Homo sapiens) (UniProt P10635); assay: Cytochrome P450 Family 2 Subfamily D Member 6 (CYP2D6) small molecule antagonists: luciferase reporter qHTS assay (AID 1671196); note: nearly all actives have a fitted effect of over 50% in size; note: potency is the fitted concentration of half-maximal effect; for activity change, negative = inhibition: series mostly up to about 120 µM
Chain of Cytochrome P450 2D6 (Homo sapiens) (P10635 whole entry, looked up): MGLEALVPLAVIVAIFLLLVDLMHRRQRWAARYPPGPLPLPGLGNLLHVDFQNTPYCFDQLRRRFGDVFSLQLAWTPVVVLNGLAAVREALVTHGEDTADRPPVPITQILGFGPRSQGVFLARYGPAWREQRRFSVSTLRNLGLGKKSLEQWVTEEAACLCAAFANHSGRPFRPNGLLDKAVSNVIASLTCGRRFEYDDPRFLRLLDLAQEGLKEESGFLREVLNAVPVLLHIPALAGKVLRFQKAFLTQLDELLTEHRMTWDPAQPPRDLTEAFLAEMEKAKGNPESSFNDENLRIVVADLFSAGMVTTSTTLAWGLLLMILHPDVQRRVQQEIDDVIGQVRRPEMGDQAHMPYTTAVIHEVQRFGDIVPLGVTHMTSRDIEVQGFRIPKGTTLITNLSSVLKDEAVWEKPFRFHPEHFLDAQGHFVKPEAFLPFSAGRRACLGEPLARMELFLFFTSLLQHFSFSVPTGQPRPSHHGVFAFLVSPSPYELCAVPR
In short: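 P450-Glo format: CYP2D6 converts a proluciferin substrate to luciferin in an NADPH-driven reaction lasting 1 h at room temperature. Light output, proportional to CYP2D6 activity, reflects interference by test chemicals.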

[7] = biological target: Nuclear receptor subfamily 1 group I member 2 (Rattus norvegicus) (UniProt Q9R1A7); assay: Rat pregnane X receptor (rPXR) activation by small molecules, qHTS assay (AID 1346983); settings: rPXR luciferase reporter cells, One-Glo luminescence, 24 h; max activation: hits give high values; note: nearly all actives have a fitted effect of over 20% in size; note: potency is the fitted concentration of half-maximal effect
Chain of Nuclear receptor subfamily 1 group I member 2 (Rattus norvegicus) (Q9R1A7 whole entry, looked up): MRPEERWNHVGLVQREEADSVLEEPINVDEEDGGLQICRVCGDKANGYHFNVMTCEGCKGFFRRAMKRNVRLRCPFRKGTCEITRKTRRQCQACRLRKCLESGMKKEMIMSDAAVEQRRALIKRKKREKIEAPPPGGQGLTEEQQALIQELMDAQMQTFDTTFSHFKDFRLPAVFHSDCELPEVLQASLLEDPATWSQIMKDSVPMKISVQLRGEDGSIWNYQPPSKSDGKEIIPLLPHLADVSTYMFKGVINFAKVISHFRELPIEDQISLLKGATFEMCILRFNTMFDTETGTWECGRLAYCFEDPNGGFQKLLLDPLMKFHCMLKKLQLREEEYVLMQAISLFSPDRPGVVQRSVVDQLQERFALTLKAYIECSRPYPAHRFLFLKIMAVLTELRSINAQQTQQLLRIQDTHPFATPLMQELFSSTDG
In short: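 Cell-based rPXR activation assay: rPXR cells, 2,000 per well, rested 5hr at 37 C, then exposed to compounds in DMSO for 24 hr at 37 C. Luciferase activity read by One-Glo luminescence after 30 min at room temperature.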

[8] = Caspase-3/7 induction in CHO-K1 cells by small molecules, qHTS assay (AID 1346980); note: nearly all actives have a fitted effect of over 15% in size; note: potency is the fitted concentration of half-maximal effect
In short: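 Wild-type CHO-K1 cells exposed to compounds for 17hr at 37 C, 5% CO2. Caspase-3/7 activity then measured by Caspase-Glo 3/7 luminescence after 30min at room temperature.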

[9] = biological target: Nuclear receptor subfamily 1 group I member 2 (Homo sapiens) (UniProt O75469); assay: CYP3A4 induction through human pregnane X receptor (PXR) by small molecules, qHTS assay (AID 1346984); note: nearly all actives have a fitted effect of over 40% in size
In short: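 Steps: seed DPX-2 cells, 5 hr at 37C; pin-transfer compounds; 24 hr at 37C; add Luciferin-IPA (3uM final), 3 hr at 37C; add One-Glo, 30 min RT; read luminescence.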

[10] = biological target: Nuclear receptor subfamily 1 group I member 2 (Homo sapiens) (UniProt O75469); assay: Human pregnane X receptor (PXR) activation by small molecules, qHTS assay (AID 1346985); note: nearly all actives have a fitted effect of over 40% in size
In short: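 DPX-2 cells (HepG2 co-transfected with a PXR response element and a CYP3A4-promoter luciferase construct) were seeded at 2,000 per well, rested 5 hr at 37C, then exposed to DMSO-dissolved compounds for 24 hr. Activation was read as luciferase luminescence.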
% is set by controls: 0 for no effect and ±100 for the full control effect.

c1ccc(-c2ccccn2)nc1
active: Potency [5] 24.3 µM
inactive: Potency [1] | Potency [2] | Potency [3] | Potency [4] | Potency [6]

COc1ccnc(CS(=O)c2nc3ccc(OC(F)F)cc3[nH]2)c1OC (centres undefined)
active: Potency [6] 2.75 µM
inactive: Potency [1] | Potency [2] | Potency [3] | Potency [4] | Potency [5] | max activation [7] 0.184%

COCCCN1CCC(NC(=O)c2cc(Cl)c(N)c3c2OCC3)CC1
inactive: Potency [1] | Potency [2] | Potency [3] | Potency [4]
active: Potency [6] 3.89 µM

CCC(CC)Nc1ccc(C)c(C)c1
inactive: Potency [1] | Potency [2] | Potency [3] | Potency [8] | Potency [5] | Potency [6]

Brc1c2ccccc2c(Br)c2ccccc12
inactive: activity change, negative = cytotoxicity [1] 4.3% [at 8.39 µM] | caspase activation [2] 0.0205% [at 8.39 µM] | activity change, negative = cytotoxicity [3] 14.3% [at 8.39 µM] | activity change, negative = cytotoxicity [4] 5.61% [at 8.39 µM] | activation [5] 1.22% [at 8.39 µM]

CCCCCC[C@@H](O)C/C=C\CCCCCCCC(=O)OC
inactive: Potency [1] | Potency [2] | Potency [3] | Potency [8] | Potency [5] | Potency [6]

O=C1CCCCCCCCCCCC(=O)OCCO1
inactive: Potency [1] | Potency [2] | Potency [3] | Potency [4] | Potency [5]

CCC(=O)O[C@]1(C(=O)CCl)[C@@H](C)C[C@H]2[C@@H]3CCC4=CC(=O)C=C[C@]4(C)[C@@]3(F)[C@@H](O)C[C@@]21C
active: Potency [7] 2.24 µM | Potency [6] 15.5 µM
inactive: Potency [1] | Potency [2] | Potency [3] | Potency [8]

COc1ccc(C(=O)Nc2nc3ccccc3c(NCc3ccccc3)c2C#N)cc1
active: Potency [3] 19.3 µM | Potency [5] 7.7 µM
inactive: Potency [1] | Potency [2] | Potency [6]

CC(C)(C)Cl
inactive: Potency [1] | Potency [2] | Potency [3] | Potency [8] | Potency [6]

CCOCC(O)COc1ccc(NC(=O)CC[S+](C)C)cc1 (centres undefined)
inactive: Potency [1] | Potency [2] | Potency [3] | Potency [4] | Potency [5] | max activation [7] -0.952% | Potency [9] | Potency [10]

C=C(C)C(=O)OCC
inactive: Potency [1] | Potency [2] | Potency [3] | Potency [4] | Potency [5]

O=C(O)CNCC(=O)O
inactive: activity change, negative = cytotoxicity [1] 4.27% [at 8.39 µM] | caspase activation [2] 2.93% [at 8.39 µM] | activity change, negative = cytotoxicity [3] 0.398% [at 8.39 µM] | caspase-3/7 activation [8] 0.331% [at 8.39 µM] | activation [5] -2.51% [at 8.39 µM] | activity change, negative = inhibition [6] -0.567% [at 10.5 µM]

C[N+]1(C)CCC(OC(=O)C(O)(c2ccccc2)C2CCCC2)C1 (centres undefined)
inactive: Potency [1] | Potency [2] | Potency [3] | Potency [4] | Potency [5]

COc1ccc2cccc(CCNC(C)=O)c2c1
inactive: Potency [1] | Potency [2] | Potency [3] | Potency [4] | Potency [5] | Potency [6]

Cc1cc(C(=O)O)ccc1[N+](=O)[O-]
inactive: Potency [1] | Potency [2] | Potency [3] | Potency [4] | Potency [5]
active: Potency [6] 56.5 µM

CC(=O)c1ccc2c(c1)N(CCCN1CCC(CCO)CC1)c1ccccc1S2
inactive: Potency [2] | max activation [7] -2.34% | Potency [10]
active: Potency [1] 26.6 µM | Potency [3] 29.8 µM

CN(C)c1ccc(/C=C/c2ccc([N+](=O)[O-])cc2)cc1
inactive: activity change, negative = cytotoxicity [1] -0.583% [at 8.39 µM] | caspase activation [2] 0.696% [at 8.39 µM] | caspase-3/7 activation [8] -2.91% [at 8.39 µM]

CC(C)CC(=O)C1C(=O)c2ccccc2C1=O
inactive: Potency [1] | Potency [2] | Potency [8] | Potency [6]
active: Potency [3] 61.1 µM

C=CCOC(=O)CCC1CCCCC1
inactive: Potency [1] | Potency [2] | Potency [3] | Potency [8] | Potency [5] | Potency [6]

C=CC1CC2C=CC1C2 (centres undefined)
inactive: Potency [1] | Potency [2] | Potency [3] | Potency [8] | Potency [5] | Potency [6]

CCCCc1nc2cccnc2n1Cc1ccc(-c2ccccc2-c2nnn[nH]2)cc1
active: Potency [3] 48.6 µM | Potency [5] 61.1 µM
inactive: Potency [1] | Potency [2] | Potency [8] | Potency [6]

CC1=CC[C@H](C(C)C)C=C1
inactive: Potency [1] | Potency [2] | Potency [3]
active: Potency [5] 27.3 µM

O=C(NCC1CN(c2ccc(N3CCOCC3=O)cc2)C(=O)O1)c1ccc(Cl)s1 (centres undefined)
inactive: Potency [1] | Potency [2] | Potency [3] | Potency [4] | Potency [5] | Potency [6]

CCN(CC)CCNC(=O)c1cc(Br)c(N)cc1OC
inactive: Potency [1] | Potency [2] | Potency [3] | Potency [8] | Potency [5]
active: Potency [6] 4.9 µM

CCCCC/C=C\C/C=C\CCCCCCCC(=O)NC(C)c1ccccc1 (centres undefined)
inactive: Potency [1] | Potency [2] | Potency [4]
active: Potency [3] 26.6 µM | Potency [5] 21.1 µM | Potency [6] 4.36 µM

COS(=O)(=O)C(F)(F)F
inactive: Potency [1] | Potency [2] | Potency [3] | Potency [4] | Potency [5]

CC(C)Nc1ccc(NC(C)C)c2c1C(=O)c1ccccc1C2=O
active: Potency [1] 14.2 µM | Potency [3] 25.3 µM | Potency [4] 16 µM | Potency [5] 1.27 µM
inactive: Potency [2]

C=CC(=O)OCCOc1ccccc1
inactive: Potency [1] | Potency [2] | Potency [8]

Nc1cc(C(=O)O)c(O)c(S(=O)(=O)O)c1
active: Potency [6] 35.1 µM
inactive: Potency [1] | Potency [2] | Potency [8] | Potency [4]

C=CC(=O)OCCOCCOCCOCCOC(=O)C=C
active: Potency [1] 54 µM | Potency [2] 68 µM | Potency [8] 9.74 µM and 12.1 µM | Potency [4] 30.8 µM and 27.1 µM
inactive: Potency [5] | Potency [6]

CC(C)(COC(=O)c1ccccc1)COC(=O)c1ccccc1
inactive: Potency [1] | Potency [2] | Potency [8] | Potency [4] | Potency [5]
